Measured values from PMC5540273 (PLoS ONE, 2017).

Experiments:
Conditions in all cases: concentration: 1 μM, replicates: in singlicate; n = 1
CAMK2D = test system: CAMK2D
CAMK2G = test system: CAMK2G
CAMK4 = test system: CAMK4
CAMKK1 = test system: CAMKK1
CAMKK2 = test system: CAMKK2
CASK = test system: CASK
CDC2L1 = test system: T1, CDC2L1
T1 construct: gene CDK11B

CDC2L2 = test system: CDC2L2
CDC2L5 = test system: T2, CDC2L5
T2 construct: gene CDK13

CDK11 = test system: T3, CDK11
T3 construct: gene CDK19

CDK2 = test system: CDK2
CDK3 = test system: CDK3
CDK4-cyclinD1 = test system: CDK4-cyclinD1
CDK4-cyclinD3 = test system: CDK4-cyclinD3
CDK4 = test system: CDK4
CDK5 = test system: CDK5
CDK7 = test system: CDK7
CDK8 = test system: CDK8
CDK9 = test system: CDK9
CDKL1 = test system: CDKL1
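Further: KINOMEscan kinase panel screen.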

Row | SMILES | %Inh (CAMK2D) | %Inh (CAMK2G) | %Inh (CAMK4) | %Inh (CAMKK1) | %Inh (CAMKK2) | %Inh (CASK) | %Inh (CDC2L1) | %Inh (CDC2L2) | %Inh (CDC2L5) | %Inh (CDK11) | %Inh (CDK2) | %Inh (CDK3) | %Inh (CDK4-cyclinD1) | %Inh (CDK4-cyclinD3) | %Inh (CDK4) | %Inh (CDK5) | %Inh (CDK7) | %Inh (CDK8) | %Inh (CDK9) | %Inh (CDKL1)
1 | CC(C)(C)c1ccc(-n2cnc3c(N)ncnc32)cc1 [SKF-97263] | 2% | 0% | 0% | 0% | 0% | 12% | 0% | 0% | 0% | 10% | 0% | 3% | 0% | 0% | 0% | 0% | 0% | 0% | 0% | 0%
2 | Cl.Cn1ccc(-c2cccc(Nc3ccnc4cc(-c5nccs5)ccc34)c2)n1 [GW525701] | 26% | 21% | 0% | 25% | 20% | 2% | 0% | 0% | 0% | 3% | 0% | 6% | 47% | 0% | 36% | 0% | 0% | 7% | 0% | 0%
3 | Clc1cccc(-c2nc(Nc3ccncc3)c3ccccc3n2)c1 [GW873004] | 0% | 0% | 27% | 11% | 0% | 0% | 0% | 7% | 15% | 2% | 0% | 0% | 21% | 0% | 0% | 0% | 10% | 50% | 0% | 30%
4 | CSc1nn2c(=O)cc(N3CCOCC3)nc2n1Cc1cccc(Cl)c1Cl [GSK2347225] | 21% | 25% | 0% | 13% | 23% | 2% | 0% | 9% | 0% | 8% | 0% | 6% | 0% | 0% | 16% | 9% | 0% | 0% | 4% | 0%
5 | O=C(Nc1n[nH]c2nc(-c3ccco3)c(Br)cc12)c1ccc(CN2CCCC2)cc1.O=C(O)[C@H](O)[C@@H](O)C(=O)O [SB-742352] | 0% | 0% | 0% | 0% | 0% | 0% | 0% | 0% | 0% | 0% | 0% | 0% | 0% | 0% | 0% | 0% | 0% | 0% | 0% | 24%
6 | Cc1cccc(-c2nc(Nc3ccc4[nH]nnc4c3)c3ccccc3n2)n1 [GW867587] | 0% | 0% | 0% | 0% | 0% | 4% | 0% | 0% | 0% | 0% | 0% | 15% | 0% | 0% | 0% | 0% | 0% | 30% | 0% | 0%
7 | Nc1nc(-c2ccccn2)c(-c2ccnc3ccccc23)s1 [GW548057] | 6% | 20% | 0% | 13% | 21% | 26% | 0% | 11% | 0% | 10% | 0% | 5% | 49% | 0% | 0% | 0% | 2% | 56% | 0% | 12%
8 | Clc1ccc(-c2cc(-c3c[nH]nc3-c3ccccn3)ccn2)cc1 [GW681251] | 0% | 8% | 0% | 0% | 0% | 44% | 0% | 0% | 0% | 0% | 22% | 42% | 7% | 0% | 0% | 0% | 0% | 11% | 0% | 15%
9 | C[C@H]1CC[C@@H](C(=O)Nc2ccccc2)CN1c1cc(-c2ccc3c(N)n[nH]c3c2)nc(N)n1 [GSK2283293] | 3% | 16% | 0% | 7% | 15% | 4% | 0% | 13% | 0% | 0% | 0% | 0% | 0% | 0% | 0% | 0% | 0% | 14% | 0% | 22%
10 | Nc1nc(-c2ccc3c(N)n[nH]c3c2)cc(N2CCCCC2)n1 [GSK2228768] | 0% | 25% | 0% | 0% | 6% | 15% | 0% | 0% | 0% | 0% | 6% | 17% | 0% | 0% | 0% | 0% | 0% | 0% | 0% | 20%
11 | CNc1nccc(-c2c(-c3ccc(F)cc3)ncn2CCCN2CCOCC2)n1 [SB-222516] | 11% | 16% | 27% | 8% | 14% | 1% | 0% | 0% | 22% | 13% | 0% | 0% | 17% | 16% | 0% | 0% | 7% | 38% | 0% | 24%
12 | CCCc1ccc(S(=O)(=O)NC2CCN(c3ccnc(Nc4ccc(OC)cc4)n3)C2)cc1 (stereo not drawn) [GSK1379737] | 4% | 4% | 0% | 0% | 0% | 22% | 0% | 0% | 0% | 17% | 0% | 16% | 25% | 0% | 37% | 0% | 0% | 50% | 0% | 6%
13 | COc1ccc(Nc2nccc(N3CCC(NC(=O)c4cccc(NC(C)=O)c4)C3)n2)cc1 (stereo not drawn) [GSK1379732] | 8% | 26% | 3% | 0% | 26% | 13% | 0% | 11% | 0% | 15% | 0% | 0% | 20% | 0% | 0% | 0% | 3% | 56% | 0% | 9%
14 | Fc1ccc(Nc2nccc(-c3c(-c4ccc(Cl)cc4)nn4ncccc34)n2)cc1F [GW829058] | 0% | 2% | 0% | 2% | 5% | 26% | 6% | 11% | 30% | 18% | 13% | 18% | 62% | 12% | 19% | 34% | 42% | 0% | 12% | 17%
15 | Nc1nc(-c2ccc3c(N)n[nH]c3c2)cc(N2CCC[C@@H](C(=O)Nc3ccccc3)C2)n1.O=C(O)C(F)(F)F.O=C(O)C(F)(F)F [GSK2288359] | 0% | 22% | 0% | 11% | 16% | 5% | 0% | 19% | 0% | 0% | 0% | 0% | 0% | 0% | 0% | 0% | 0% | 23% | 0% | 15%
16 | O=C(c1ccc(-c2cc(-c3c[nH]nc3-c3ccccn3)ccn2)cc1)N1CCCC1 [GW792479] | 3% | 56% | 0% | 23% | 46% | 21% | 0% | 7% | 15% | 5% | 19% | 72% | 22% | 0% | 0% | 38% | 0% | 63% | 2% | 57%
17 | CS(=O)(=O)CCNCc1nc(-c2ccc3ncnc(Nc4ccc(OCc5cccc(F)c5)c(Cl)c4)c3c2)cs1.Cl [GW583340] | 23% | 22% | 0% | 0% | 28% | 0% | 11% | 25% | 0% | 12% | 0% | 0% | 0% | 0% | 34% | 0% | 0% | 3% | 10% | 0%
18 | COC(=O)c1c(-c2ccccc2)c2cc(Cl)ccc2c(=O)n1Cc1ccc(S(C)(=O)=O)cc1 | 5% | 9% | 0% | 0% | 14% | 0% | 10% | 10% | 29% | 0% | 0% | 0% | 0% | 4% | 0% | 7% | 10% | 0% | 7% | 9%
19 | c1ccc(-c2ccc3c(-c4ccnc(Nc5ccc6c(c5)OCCO6)n4)cnn3n2)cc1 [GW818941] | 0% | 10% | 0% | 0% | 0% | 0% | 0% | 3% | 0% | 9% | 0% | 3% | 0% | 0% | 34% | 0% | 0% | 11% | 0% | 0%
20 | COc1ccc(-c2oc3ncnc(N)c3c2-c2ccc(OC)cc2)cc1 [SB-589132] | 3% | 2% | 13% | 0% | 0% | 0% | 0% | 0% | 0% | 11% | 0% | 6% | 27% | 12% | 59% | 0% | 0% | 62% | 0% | 5%
21 | O=C(CCO)NCCn1ccc2ncnc(Nc3ccc(Oc4cccc(C(F)(F)F)c4)c(Cl)c3)c21 | 0% | 0% | 0% | 0% | 7% | 0% | 0% | 0% | 0% | 0% | 0% | 0% | 0% | 0% | 0% | 0% | 0% | 6% | 0% | 15%
